PubChem BioAssay (NCI)
About 83,000 compounds went through this panel and 20% of them were active in at least one assay; those are over-represented in the sample as a whole.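 Assay: single dose, 48 h. Readout: percent growth (0 = no net growth; negative = cell death). Active: <10.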 Unmarked numbers belong to inactive results. Activity calls are given as the source filed them.

Tests used:
Experiment in all cases: NCI-60 one-dose screen, 48 h (100 = growth as untreated, 0 = no growth, -100 = all killed)
Settings in all cases: 10 µM unless noted
HCT-15 colon = system: HCT-15 colon
HT29 colon = system: HT29 colon
SNB-75 CNS = system: SNB-75 CNS
SNB-19 CNS = system: SNB-19 CNS
U251 CNS = system: U251 CNS
PC-3 prostate = system: PC-3 prostate
SK-MEL-5 melanoma = system: SK-MEL-5 melanoma
UACC-62 melanoma = system: UACC-62 melanoma
LOX IMVI melanoma = system: LOX IMVI melanoma
SK-MEL-28 melanoma = system: SK-MEL-28 melanoma

Structure (SMILES) | growth (HCT-15 colon) | growth (HT29 colon) | growth (SNB-75 CNS) | growth (SNB-19 CNS) | growth (U251 CNS) | growth (PC-3 prostate) | growth (SK-MEL-5 melanoma) | growth (UACC-62 melanoma) | growth (LOX IMVI melanoma) | growth (SK-MEL-28 melanoma)
Cc1c(C(=O)Nc2nc(-c3ccccc3)cs2)nnn1-c1cccc2ccccc12 | 57.9% [50 µM] | 64.3% [50 µM] | 80.6% [50 µM] | 72.3% [50 µM] | 72.7% [50 µM] | 53.8% [50 µM] | -2.94% [50 µM] (active) | 49.2% [50 µM] | 43.4% [50 µM] | 69.9% [50 µM]
COc1ccc(S(=O)(=O)c2ccc(C(N)=O)cc2)cc1NC(=O)c1[nH]c(C)c2c1CCCCC2=O | 99.6% | 32.6% | -13.8% (active) | 60.2% | 38.6% | 68% | 48.5% | 17% | 32% | 67.5%
O=S(=O)(OCCO)c1ccccc1 | 103% | 98.9% | 75% | 102% | 106% | 99.3% | 94.4% | 94.2% | 103% | 110%
CC1=C(C/C=C(\C)CCC[C@H](C)CCC[C@H](C)CCCC(C)C)C(=O)c2ccccc2C1=O | 104% | 105% | 95.1% | 101% | 98.5% | 98.2% | 112% | 105% | 96.4% | 128%
Cc1c(C)n(CC(O)CNC2CCCCC2C)c2ccccc12 (stereo not given) | -16.2% (active) | -49.6% (active) | -38.7% (active) | 62% | -52.1% (active) | -24% (active) | -86.2% (active) | -84.7% (active) | -83.1% (active) | -85.2% (active)
COC(=O)c1c2c(c(C)[n+]([O-])c1C)C(=O)C=C(NCc1ccc(F)cc1)C2=O | -60.5% (active) | 2.67% (active) | -92% (active) | -66.5% (active) | -23.1% (active) | 2.62% (active) | -96.8% (active) | -81.7% (active) | -47.1% (active) | 6.43% (active)
CCC(=O)Nc1nnc(Cc2ccc(OC)c(OC)c2)s1 | 31.7% | -46.9% (active) | -83.3% (active) | 2.39% (active) | -52.9% (active) | 9.29% (active) | 46.6% | -3.8% (active) | 15.6% | -97.7% (active)
Clc1ccc(C2=NN(c3ccccc3)[C@H](c3cn(-c4ccccc4)nc3-c3ccccc3)C2)cc1 | 103% | 94.6% | 97% | 103% | 93.1% | 93.9% | 114% | 107% | 96.4% | 110%
COc1ccc(OC)c(/C=C2\Oc3cc(O)ccc3C2=O)c1 | 75% | 100% | 88.6% | 95.5% | 89.5% | 95.5% | 92.4% | 89% | 88.6% | 88.5%
COc1cccc(OC)c1OC(=O)c1ccccc1 | 109% | 107% | 82.5% | 104% | 94.8% | 106% | 96% | 97.1% | 92.7% | 98.2%
Cc1nc(-c2ccccc2)cc2c(O)c(C(=O)N/N=C/Cc3ccccc3)[nH]c(=O)c12 | 106% | 93.8% | 90.7% | 110% | 98.8% | 90% | 107% | 109% | 95.7% | 115%
Cc1cccc2c(=O)c3c(sc12)c(NCCCN)nc1ccccc13 | -69.2% (active) | -52.8% (active) | 19.7% | 51.3% | 1.33% (active) | 34.8% | 47.3% | 14.2% | -93.7% (active) | 8.94% (active)
COc1ccc(/C=N/NC(=O)c2cnn(CC(O)Cc3ccccc3)c2N)cc1OC1CCCC1 (stereo not given) | 77.6% | 93.6% | 74.2% | 92.3% | 85.6% | 69.9% | 62.7% | 82.8% | 82.4% | 107%
O=S(=O)(Nc1ncccn1)c1ccc(Nc2ccc3nnc(-c4ccncc4)n3n2)cc1 | 99.3% | 116% | 86.9% | 99.7% | 102% | 102% | 100% | 99.1% | 95.1% | 99.1%
CCN(CC)c1ccc(/C=C(\C#N)c2cc3ccccc3[nH]2)cc1 | 29.7% | 13.7% | 55.2% | 72.9% | 41.7% | 77% | 52.1% | 64% | 29.7% | 67.1%
CCN(CC)c1ccc2c(c1)OS(=O)(=O)N=C2 | 102% | 111% | 87.9% | 101% | 99.3% | 100% | 99.5% | 101% | 89.2% | 105%
O=C(O)C[C@H](O)C[C@H](O)/C=C/c1c(C2CC2)nc2ccccc2c1-c1ccc(F)cc1 | 46.5% | 107% | 103% | 74.9% | 42.8% | 26.9% | 67.6% | 19.5% | 34.5% | 113%
CC1SC(c2cccc(Oc3ccccc3)c2)N(CCc2cccs2)C1=O (stereo not given) | -16.3% (active) | -24.7% (active) | -11.7% (active) | 11.9% | -25.7% (active) | 2.18% (active) | -100% (active) | -71.1% (active) | -100% (active) | -57% (active)
O=c1onc(-c2ccccc2)c2ccccc12 | 115% | 109% | 109% | 104% | 98.7% | 102% | 103% | 103% | 97.5% | 103%
COc1ccc(Sc2ccc3[nH]c(=O)nc(N)c3c2)cc1 | 103% | 106% | 91.3% | 94.1% | 94.3% | 96.9% | 103% | 105% | 99.7% | 104%
CCCCOC(=O)C1OC(Oc2ccc3c(C)cc(=O)oc3c2)[C@@H](OC(C)=O)C(OC(C)=O)C1OC(C)=O (stereo not given in full) | 99.2% | 104% | 86.3% | 99.1% | 100% | 104% | 101% | 97% | 94.5% | 108%
Clc1ccc(C2=Nc3cccc4cccc(c34)N2)cc1Cl | 70.2% | 101% | 77.5% | 70.3% | 104% | 65.8% | 91.6% | 109% | 84% | 104%
Cc1ccc(S(=O)(=O)N2CCc3ccc(O)c4c3C2Cc2cc(Cl)ccc2-4)cc1 (stereo not given) | 48.4% | 103% | 48.7% | 83.9% | 30.2% | 65.7% | 52.8% | 57% | 68.9% | 56.6%
CC(=O)OC[C@]1(C)C=C2C(=O)[C@](C)(O)C3(CC3)C(C)=C2[C@H]1OC(C)=O | 72.9% | 69.9% | 56.5% | 83% | 79.5% | 88.1% | 87.8% | 103% | 78.3% | 109%
CCN1CCN(c2ccc(Nc3ncc4ccc5ncn(C(C)C)c5c4n3)nc2)CC1 | -0.238% (active) | 5.37% (active) | -66% (active) | 9.26% (active) | 14.1% | 7.15% (active) | -8.75% (active) | -17% (active) | -33.3% (active) | -13.7% (active)
CS(=O)(=O)Nc1cccc(C(=O)NCc2ccc(N3CCOCC3)cc2)c1 | 104% | 95% | 68.2% | 108% | 107% | 104% | 98.9% | 113% | 99.8% | 107%
O=C(NC1CC1)c1cc2n(n1)CC(c1ccccc1)N2 (stereo not given) | 95.3% | 107% | 91.2% | 100% | 102% | 98.8% | 99.4% | 88.4% | 98.3% | 107%
